Laboratory results as given in the supplement of paper PMC7411054.
Structures can show the parent of a compound that is named as a salt.

Legend:
Conditions in all cases: treatment time: 24 h
A549-ACTB-RAB5A [1] = experiment: lowest phenotypically active concentration; higher = less potent
Procedure, shortened: (§1)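 Cells from fifteen gene-edited reporter lines (A549, HepG2 and WPMY1) were treated for 24 h at 0.3, 1, 3 or 9 µM and imaged live, four wells per condition. Features were normalised per well to solvent control wells. A condition deviated if ≥3 of 4 wells passed the 95th percentile of control Euclidean distances and was reproducible if its median replicate Pearson correlation beat the 95th percentile of non-replicates; phenotypic activity needed both.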

A549-GM130-SQSTM1 [2] = experiment: as above
Procedure, shortened: as §1

A549-TUBA1B-RELA [3] = experiment: as above
Procedure, shortened: as §1

HepG2-ACTB-RAB5A [4] = experiment: as above
Procedure, shortened: as §1

HepG2-TP53BP1-CLTA [5] = experiment: as above
Procedure, shortened: as §1

A549-ACTB-RAB5A [6] = experiment: phenotypically active (imaging signature differs from DMSO and reproducible) at any of 0.3-9 uM (binary (1 = active, 0 = inactive)); higher = active
Procedure, shortened: as §1

A549-CANX-COX4 = experiment: as above
Procedure, shortened: as §1

A549-GM130-SQSTM1 [7] = experiment: as above
Procedure, shortened: as §1

A549-TP53BP1-CLTA = experiment: as above
Procedure, shortened: as §1

A549-TUBA1B-RELA [8] = experiment: as above
Procedure, shortened: as §1

HepG2-ACTB-RAB5A [9] = experiment: as above
Procedure, shortened: as §1

HepG2-CANX-COX4 = experiment: as above
Procedure, shortened: as §1

HepG2-GM130-SQSTM1 = experiment: as above
Procedure, shortened: as §1

HepG2-TP53BP1-CLTA [10] = experiment: as above
Procedure, shortened: as §1

HepG2-TUBA1B-RELA = experiment: as above
Procedure, shortened: as §1

WPMY1-ACTB-RAB5A = experiment: as above
Procedure, shortened: as §1

WPMY1-CANX-COX4 = experiment: as above
Procedure, shortened: as §1

WPMY1-GM130-SQSTM1 = experiment: as above
Procedure, shortened: as §1

WPMY1-TP53BP1-CLTA = experiment: as above
Procedure, shortened: as §1

WPMY1-TUBA1B-RELA = experiment: as above
Procedure, shortened: as §1

| Compound | lowest phenotypically active concentration (A549-ACTB-RAB5A [1]) | lowest phenotypically active concentration (A549-GM130-SQSTM1 [2]) | lowest phenotypically active concentration (A549-TUBA1B-RELA [3]) | lowest phenotypically active concentration (HepG2-ACTB-RAB5A [4]) | lowest phenotypically active concentration (HepG2-TP53BP1-CLTA [5]) | phenotypically active (A549-ACTB-RAB5A [6]) | phenotypically active (A549-CANX-COX4) | phenotypically active (A549-GM130-SQSTM1 [7]) | phenotypically active (A549-TP53BP1-CLTA) | phenotypically active (A549-TUBA1B-RELA [8]) | phenotypically active (HepG2-ACTB-RAB5A [9]) | phenotypically active (HepG2-CANX-COX4) | phenotypically active (HepG2-GM130-SQSTM1) | phenotypically active (HepG2-TP53BP1-CLTA [10]) | phenotypically active (HepG2-TUBA1B-RELA) | phenotypically active (WPMY1-ACTB-RAB5A) | phenotypically active (WPMY1-CANX-COX4) | phenotypically active (WPMY1-GM130-SQSTM1) | phenotypically active (WPMY1-TP53BP1-CLTA) | phenotypically active (WPMY1-TUBA1B-RELA) |
| --- | --- | --- | --- | --- | --- | --- | --- | --- | --- | --- | --- | --- | --- | --- | --- | --- | --- | --- | --- | --- |
| CSc1ccc2c(c1)N(CCC1CCCCN1C)c1ccccc1S2 (stereo not given) [thioridazine] | 3 µM | 3 µM | 3 µM | 9 µM | 9 µM | 1 (active) | 0 (inactive) | 1 (active) | 1 (active) | 1 (active) | 1 (active) | 1 (active) | 1 (active) | 1 (active) | 1 (active) | 1 (active) | 1 (active) | 1 (active) | 1 (active) | 1 (active) |
| CCCNCC(O)COc1ccccc1C(=O)CCc1ccccc1 (stereo not given) [propafenone] | 9 µM | 9 µM | 9 µM | 9 µM | – | 1 (active) | 0 (inactive) | 1 (active) | 1 (active) | 1 (active) | 1 (active) | 0 (inactive) | 0 (inactive) | 0 (inactive) | 1 (active) | 1 (active) | 1 (active) | 1 (active) | 1 (active) | 0 (inactive) |
| O=C([C@H](Cc1cccc(C(F)(F)F)c1)NS(=O)(=O)c1cc(F)c2c(c1)CCNC2)N1CCCC1 [(S)-PFI 2 hydrochloride] | 9 µM | 9 µM | – | – | – | 1 (active) | 0 (inactive) | 1 (active) | 0 (inactive) | 0 (inactive) | 0 (inactive) | 0 (inactive) | 0 (inactive) | 0 (inactive) | 0 (inactive) | 0 (inactive) | 0 (inactive) | 0 (inactive) | 0 (inactive) | 0 (inactive) |
| Cc1cc(Nc2ccc(NC(=O)c3ccc(Nc4ccnc5ccccc45)cc3)cc2)nc(N)n1 | 1 µM | 1 µM | 1 µM | 9 µM | 3 µM | 1 (active) | 0 (inactive) | 1 (active) | 1 (active) | 1 (active) | 1 (active) | 0 (inactive) | 1 (active) | 1 (active) | 1 (active) | 1 (active) | 0 (inactive) | 1 (active) | 1 (active) | 1 (active) |
| Cc1ccc(NC(=O)c2cccc(N(C)C)c2)cc1NC(=O)c1ccc(O)cc1 | 3 µM | 3 µM | 3 µM | – | – | 1 (active) | 0 (inactive) | 1 (active) | 1 (active) | 1 (active) | 0 (inactive) | 0 (inactive) | 0 (inactive) | 0 (inactive) | 0 (inactive) | 1 (active) | 0 (inactive) | 0 (inactive) | 0 (inactive) | 0 (inactive) |
| c1ccc(CN(CC2=NCCN2)c2ccccc2)cc1 [antazoline] | 3 µM | 9 µM | 9 µM | – | – | 1 (active) | 0 (inactive) | 1 (active) | 0 (inactive) | 1 (active) | 0 (inactive) | 0 (inactive) | 0 (inactive) | 0 (inactive) | 0 (inactive) | 0 (inactive) | 0 (inactive) | 0 (inactive) | 0 (inactive) | 0 (inactive) |
| Clc1ccccc1C(c1ccccc1)(c1ccccc1)n1ccnc1 [Clotrimazole] | 9 µM | 9 µM | – | 9 µM | – | 1 (active) | 0 (inactive) | 1 (active) | 1 (active) | 0 (inactive) | 1 (active) | 1 (active) | 0 (inactive) | 0 (inactive) | 0 (inactive) | 0 (inactive) | 1 (active) | 1 (active) | 0 (inactive) | 0 (inactive) |
| C[C@H]1Oc2cc(cnc2N)-c2c(nn(C)c2C#N)CN(C)C(=O)c2ccc(F)cc21 | 3 µM | 1 µM | 1 µM | 3 µM | 3 µM | 1 (active) | 0 (inactive) | 1 (active) | 1 (active) | 1 (active) | 1 (active) | 1 (active) | 1 (active) | 1 (active) | 1 (active) | 0 (inactive) | 0 (inactive) | 0 (inactive) | 1 (active) | 0 (inactive) |
| CC#CC(=O)N1CCC[C@H]1c1nc(-c2ccc(C(=O)Nc3ccccn3)cc2)c2c(N)nccn12 [acalabrutinib] | 9 µM | 9 µM | – | – | – | 1 (active) | 0 (inactive) | 1 (active) | 0 (inactive) | 0 (inactive) | 0 (inactive) | 0 (inactive) | 0 (inactive) | 0 (inactive) | 0 (inactive) | 0 (inactive) | 0 (inactive) | 0 (inactive) | 0 (inactive) | 0 (inactive) |
| N#C/C(=C(/N)Sc1ccc(N)cc1)c1ccccc1C(F)(F)F | 3 µM | 3 µM | – | 3 µM | 3 µM | 1 (active) | 0 (inactive) | 1 (active) | 1 (active) | 0 (inactive) | 1 (active) | 1 (active) | 1 (active) | 1 (active) | 1 (active) | 0 (inactive) | 0 (inactive) | 0 (inactive) | 1 (active) | 0 (inactive) |
| O=C(NOCC1CC1)c1ccc(F)c(F)c1Nc1ccc(I)cc1Cl | ≤ 0.3 µM | 1 µM | 9 µM | ≤ 0.3 µM | ≤ 0.3 µM | 1 (active) | 0 (inactive) | 1 (active) | 1 (active) | 1 (active) | 1 (active) | 1 (active) | 1 (active) | 1 (active) | 1 (active) | 0 (inactive) | 0 (inactive) | 0 (inactive) | 0 (inactive) | 0 (inactive) |
| CCCCOc1cc(C(=O)NCCN(CC)CC)c2ccccc2n1 [cinchocaine] | 3 µM | 9 µM | 9 µM | – | 9 µM | 1 (active) | 0 (inactive) | 1 (active) | 1 (active) | 1 (active) | 0 (inactive) | 0 (inactive) | 0 (inactive) | 1 (active) | 0 (inactive) | 1 (active) | 0 (inactive) | 0 (inactive) | 0 (inactive) | 0 (inactive) |
| Cc1noc(C)c1-c1ccc2c(c1)nc(CCc1ccc(OCCCN(C)C)cc1)n2CCN1CCOCC1 | 9 µM | 3 µM | 3 µM | 9 µM | 9 µM | 1 (active) | 0 (inactive) | 1 (active) | 1 (active) | 1 (active) | 1 (active) | 1 (active) | 1 (active) | 1 (active) | 1 (active) | 1 (active) | 1 (active) | 1 (active) | 1 (active) | 1 (active) |
| CC/C(=C(\CC)c1ccc(O)c(CN(CC)CC)c1)c1ccc(O)c(CN(CC)CC)c1 | ≤ 0.3 µM | ≤ 0.3 µM | ≤ 0.3 µM | 1 µM | ≤ 0.3 µM | 1 (active) | 0 (inactive) | 1 (active) | 1 (active) | 1 (active) | 1 (active) | 0 (inactive) | 1 (active) | 1 (active) | 1 (active) | 1 (active) | 1 (active) | 1 (active) | 1 (active) | 1 (active) |
| Cc1noc(C)c1Cn1cc(C#N)c2cc(Oc3ccc(NC(=O)[C@@H]4CCCN4)cc3)ccc21 | 9 µM | 9 µM | 9 µM | – | 9 µM | 1 (active) | 0 (inactive) | 1 (active) | 1 (active) | 1 (active) | 0 (inactive) | 0 (inactive) | 1 (active) | 1 (active) | 1 (active) | 1 (active) | 1 (active) | 1 (active) | 1 (active) | 1 (active) |
| COc1cc(NC(=O)c2cccc(-n3cc(NC(=O)Nc4cccc(C)c4)cn3)c2)cc(OC)c1OC | 9 µM | 3 µM | 9 µM | 9 µM | – | 1 (active) | 0 (inactive) | 1 (active) | 0 (inactive) | 1 (active) | 1 (active) | 0 (inactive) | 0 (inactive) | 0 (inactive) | 0 (inactive) | 0 (inactive) | 0 (inactive) | 1 (active) | 0 (inactive) | 1 (active) |
| O=C(NCCN1CCC(n2c(=O)[nH]c3ccccc32)CC1)c1cc2cc(F)ccc2[nH]1 | 9 µM | 9 µM | 3 µM | 9 µM | 9 µM | 1 (active) | 0 (inactive) | 1 (active) | 0 (inactive) | 1 (active) | 1 (active) | 1 (active) | 1 (active) | 1 (active) | 1 (active) | 1 (active) | 1 (active) | 1 (active) | 1 (active) | 1 (active) |
| CNCCCN1c2ccccc2CCc2ccccc21 [desipramine] | 9 µM | 3 µM | 9 µM | 9 µM | – | 1 (active) | 0 (inactive) | 1 (active) | 0 (inactive) | 1 (active) | 1 (active) | 0 (inactive) | 0 (inactive) | 0 (inactive) | 1 (active) | 1 (active) | 0 (inactive) | 1 (active) | 0 (inactive) | 1 (active) |
| CC(CN1c2ccccc2Sc2ccccc21)N(C)C (stereo not given) [promethazine] | 9 µM | 9 µM | 9 µM | 9 µM | 9 µM | 1 (active) | 0 (inactive) | 1 (active) | 0 (inactive) | 1 (active) | 1 (active) | 0 (inactive) | 1 (active) | 1 (active) | 1 (active) | 1 (active) | 0 (inactive) | 1 (active) | 1 (active) | 1 (active) |
| Cc1cc(CS(=O)(=O)c2ccccc2)cc(OCc2ccc(CN3CCC[C@@H]3CO)cc2)c1 [PF 543 hydrochloride] | 9 µM | 9 µM | 9 µM | 9 µM | 9 µM | 1 (active) | 0 (inactive) | 1 (active) | 0 (inactive) | 1 (active) | 1 (active) | 0 (inactive) | 1 (active) | 1 (active) | 0 (inactive) | 1 (active) | 0 (inactive) | 0 (inactive) | 0 (inactive) | 0 (inactive) |
| COc1ccc(Cl)cc1NC(=O)Nc1cc(C)nc2ccccc12 | 3 µM | 3 µM | 3 µM | 3 µM | 3 µM | 1 (active) | 0 (inactive) | 1 (active) | 0 (inactive) | 1 (active) | 1 (active) | 1 (active) | 1 (active) | 1 (active) | 1 (active) | 0 (inactive) | 0 (inactive) | 0 (inactive) | 0 (inactive) | 0 (inactive) |
| O=C([C@@H](Cc1cccc(C(F)(F)F)c1)NS(=O)(=O)c1cc(F)c2c(c1)CCNC2)N1CCCC1 [(R)-PFI 2 hydrochloride] | 9 µM | 9 µM | 9 µM | – | – | 1 (active) | 0 (inactive) | 1 (active) | 0 (inactive) | 1 (active) | 0 (inactive) | 0 (inactive) | 0 (inactive) | 0 (inactive) | 0 (inactive) | 0 (inactive) | 0 (inactive) | 0 (inactive) | 0 (inactive) | 0 (inactive) |
